TDP1 cell noCPT – qHTS for Inhibitors of human tyrosyl-DNA phosphodiesterase 1 (TDP1): qHTS in cells in absence of CPT | DT40 Tdp1-/- hTDP1 cells, no CPT, ATP luminescence, 48 h | Potency, µM (series often up to 46.2 µM), inactives show at the highest dose activity change, negative = growth inhibition, hits mostly inhibitors | 15% of 420,000 active | AID 686978, 2013; note: % is set by controls: 0 for no effect and ±100 for the full control effect; nearly all actives have a fitted effect of over 55% in size
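Chicken DT40 Tdp1-/- cells complemented with human TDP1, screened without camptothecin (DMSO vehicle only), 400 cells/well. Compounds pin-transferred, cells incubated at 37 °C for at least 48 hr. Growth read as ATP-dependent luminescence (CellTiter-Glo, 30 min at RT).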
TDP1 cell CPT – DT40-hTDP1 cell growth loss with CPT. chicken DT40 Tdp1-/-;hTDP1 cells + 20 nM CPT, ATP luminescence, 48 h. Potency, µM (highest dose often 46.2 µM), inactives show top-dose activity change, negative = growth inhibition, hits mostly inhibitors. 12% of 420,000 active. AID 686979; note: % is set by controls: 0 for no effect and ±100 for the full control effect; nearly all actives have a fitted effect of over 55% in size
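Chicken DT40 Tdp1-/- cells complemented with human TDP1, 400 cells/well, exposed to compounds plus 20 nM camptothecin for at least 48 h at 37 C; viability read as ATP content by CellTiter-Glo luminescence.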
TGFb inhibitor – TGF-b pathway inhibition; HepG2 CAGA-GFP TGF-b/SMAD3 reporter, GFP fluorescence, 18 h; TGF-beta stimulated, 500 pg/mL final; Potency, µM (doses to about 46.1 µM), for inactives: at the highest dose activity, negative = inhibition, usual class: inhibitors; 1.2% of 410,000 active; AID 588855; note: % is set by controls: 0 for no effect and ±100 for the full control effect; nearly all actives have a fitted effect of over 65% in size
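HEPG2 CAGA-GFP, 1000 cells/well; 2 h settle, 37 C; cpd via pin tool; TGF-b 500 pg/mL final; 18 h, 37 C; GFP imaging ex488/em500-530; %Activity normalised to -TGF-b and +DMSO controls; CRC fit, curve class.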
HT1080 IDH1KD tx – toxicity to HT-1080 IDH1 knockdown cells (counter line) | HT-1080 IDH1 knockdown viability, ATP luminescence, 48 h | Potency, µM (titrated, usually from 46.1 µM), without a hit: at the top dose activity, negative = toxicity, usual class: cytotoxic | 2% of 360,000 active;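 note: 0% = DMSO wells and -100% = cell-free medium wells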
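After a 2 h attachment period, IDH1KD HT-1080 cells took pin-transferred compound for 48 h at 37 °C; ATP-based luminescence after 10 min room-temperature reagent incubation reported viability.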
HT1080-NT tox – kills 2HG-producing HT-1080-NT fibrosarcoma cells; HT-1080-NT fibrosarcoma viability, CellTiter-Glo ATP luminescence, 48 h; AID 686970; Potency, µM (doses to about 46.1 µM), for inactives: at the highest dose activity, negative = less viability, usual class: cytotoxic; 1.6% of 360,000 active;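 note: NT is the 2HG producing partner of a matched IDH1 knockdown line; 0% = DMSO-treated cells and -100% = media-only wells without cells; nearly all actives have a fitted effect of over 55% in size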
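Read-out is CellTiter-Glo luminescence after 10 minutes at room temperature, following 48 hours' compound treatment of HT-1080-NT cells (750 cells/well, RPMI, 5% FBS, 37 degrees C).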
HepG2 viability – HepG2 cytotoxicity, counter-screen for TGF-b inhibitors; HepG2 CAGA-GFP viability, ATP luminescence, 18 h; Potency, µM (top dose mostly 46.1 µM), for inactives: at the highest dose activity change, negative = cytotoxicity, hits mostly cytotoxic; 0.76% of 410,000 active; AID 588856
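CellTiter-Glo luminescence gave cytotoxicity after 18 hours at 37 degrees C. The cells were HepG2 CAGA-GFP in 1% FBS DMEM, stimulated with 500 pg/mL TGF-beta after compound addition. %Activity was normalised to no-cell wells (complete cell-killing) and DMSO (no toxicity), and curves were fitted and classified.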
Starred values were filed as active, the others as inactive; ? = inconclusive; · = not tested or not shown; [ ] = dose if it differs, or a comment. Shown are actives, neighbours in structure and some others; about 17% of the full set was active somewhere. Calls come from the whole dose curve; as a rule, active = well fitted curve in the direction sought with a large enough effect; inconclusive = small, poorly fitted or top-dose-only effect, or another doubt; inactive = no such curve, though single readings can be large; an effect the other way counts as inactive or inconclusive. Potency is the fitted concentration of half-maximal effect.

SMILES	TDP1 cell noCPT	TDP1 cell CPT	TGFb inhibitor	HT1080 IDH1KD tx	HT1080-NT tox	HepG2 viability
COc1ccc(C(=O)CCN2CCCC(C)C2)cc1 (stereo unspecified)	?	23µM*	-27%	-2%	?	1%
Cc1ccc(CSc2nc3c([nH]c4ccccc43)c(=O)n2C)cc1	?	?	-10%	·	·	-25%
CC(C)(C)n1nc2c(c1NC(=O)Cc1ccc([N+](=O)[O-])cc1)CS(=O)(=O)C2	0%	-1%	15%	7%	7%	41%
Cc1cccc(NC(=O)C2CCN(S(=O)(=O)c3ccc(F)cc3)CC2)c1C	-17%	-3%	-13%	·	·	-28%
O=C(Nc1ccc(F)c(F)c1)C1CCCN1S(=O)(=O)c1cccc2nsnc12 (stereo unspecified)	?	?	?	·	·	-4%
C[S+](C)CCC(N)C(=O)O (stereo unspecified)	-22%	14%	·	·	·	·
O=C(Cc1cccc(NC(=O)C2CCN(C(=O)C3CCC3)CC2)c1)Nc1cccc(C(=O)N2CCCC2)c1	5%	-12%	-4%	1%	-3%	-28%
Cc1nc(C)n(CCNC(=O)c2ccco2)n1	-3%	2%	9%	-2%	-2%	-11%
O=[N+]([O-])c1cccc(-c2noc(-c3cccs3)n2)c1	-4%	16%	-15%	5%	6%	-20%
CC(=O)c1sc(N/N=C/c2cccc(O)c2)nc1C	12µM*	26µM*	-13%	-19%	-14%	-10%
CCCC(=O)Nc1nc(C)c(-c2csc(Nc3cc(OC)ccc3OC)n2)s1	6.5µM*	4.6µM*	1%	-25%	-9%	-9%
FC(F)(F)c1cc(CN2CCC3(CCNCC3)CC2)cc(C(F)(F)F)c1	4.6µM*	6.5µM*	·	·	·	·
COc1cccc(NC(=O)C2CCN(S(=O)(=O)c3ccc4c(c3)C(C)(C)C(=O)N4C)CC2)c1	?	3%	?	-3%	2%	-4%
COc1ccccc1NCc1nnc2n1CCCCC2	2%	-1%	-18%	·	·	-5%
C=CCN1C(=O)NC(c2ccc(OC)cc2)(C(F)(F)F)S/C1=C(\C#N)c1nnc(N2CCOCC2)n1-c1ccccc1 (stereo unspecified)	-10%	13%	-30%	3%	?	-10%
CCCCCCCC#Cc1ccccc1/C=N/S(=O)c1ccc(C)cc1 (stereo unspecified)	18µM*	12µM*	-21%	5%	12%	-15%
CC1(C)CC2CC(C)(CN2C(=O)c2cc(-c3ccc(O)cc3)on2)C1 (stereo unspecified)	?	-14%	?	?	?	-127%
Cc1cc(N(C)C)cc(C)c1/C=C/c1ccnc2ccccc12	11µM*	14µM*	?	·	·	-34%
O=C(c1ccccc1)N(Cc1nc2ccccc2c(=O)[nH]1)C1CCCCC1	?	?	-14%	-9%	-2%	-16%
COc1ccc2c(c1)Cc1sc(NC(=O)c3cccc(C)c3)nc1-2	?	?	·	·	·	0%
NC(=O)c1cccc(-c2cnc3c(Nc4cccc(OC(F)(F)C(F)F)c4)nccn23)c1	?	?	?	?	?	-29%
CCOC(=O)c1ccc(NC(=O)Cn2c(-c3nonc3N)nc3ccccc32)cc1	?	16µM*	-12%	0%	-3%	4%
COc1ccccc1C(=O)NC(=O)COC(=O)CN1C(=O)NC(C)(C)C1=O	0%	-17%	-5%	8%	8%	2%
CCCN(CCC)c1nc(-c2ccccn2)nc2ccccc12	3.3µM*	1.3µM*	?	9.2µM*	?	-54%
COc1ccc2cc(/C=C3\SC(=S)NC3=O)c(N3CCOCC3)nc2c1	12µM*	?	0%	?	-12%	6%
SMILES	TDP1 cell noCPT	TDP1 cell CPT	TGFb inhibitor	HT1080 IDH1KD tx	HT1080-NT tox	HepG2 viability
CC(C)C(NC(=O)C(Cc1ccccc1)NC(=O)OCc1ccccc1)C(=O)O (stereo unspecified)	4%	6%	-13%	2%	-9%	-4%
O=C(Cn1ccc2ccccc2c1=O)NCC(=O)N1CCN(c2ccccc2F)CC1	-14%	5%	16%	-11%	-1%	2%
Cc1nc2scc(C)n2c(=O)c1S(=O)(=O)N1CCN(c2cccc(C(F)(F)F)c2)CC1	?	-20%	?	-3%	-20%	-16%
O=C1c2ccccc2C(=O)N1CCCCSc1nc2ccccc2c(=O)n1CCCN1CCOCC1	?	?	14%	-17%	-18%	-4%
Cc1csc(Nc2nc(N)c(C(=O)Nc3cc(Cl)ccc3F)o2)n1	?	?	2%	?	?	-20%
COc1cc(Cl)cc(/C=C/c2ccc3ccccc3n2)c1OC(C)=O	?	?	-6%	15µM*	15µM*	-67%
Cn1c(-c2ccc(Br)o2)nc2ccccc21	10µM*	11µM*	?	18µM*	12µM*	-64%
CCOC(=O)c1c(CC(C)C)csc1NC(=O)COC(=O)c1ccc(O)cc1	18µM*	23µM*	0%	-1%	-3%	-10%
COc1ccc(-c2n(Cc3ccccc3)c3ccccc3[n+]2Cc2ccccc2)cc1	0.26µM*	0.46µM*	7.9µM*	5.8µM*	4.6µM*	-45%
COc1cc(C=NNC(=O)c2ccccc2-n2cccc2)ccc1O	?	26µM*	6%	-30%	?	-13%
COc1ccc(CCNC(=O)c2cc3ccc(Cl)cc3nc2N)cc1	5.8µM*	?	·	?	-13%	·
CN1CCN(CCOc2ccc(Cl)c(Cl)c2)CC1	?	16µM*	2%	-17%	-12%	-32%

Screening data: PubChem BioAssay, National Center for Advancing Translational Sciences (NCATS)
